The values that follow come from PubChem BioAssay (NCI).

Molecules are shown by their SMILES. The panel holds about 83,000 compounds, 20% with a hit somewhere; the sample as a whole holds those more often.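 Compound tested at a single concentration for 48 hours in 96-well plates; a percent growth value below 10 was scored as active.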 Unmarked numbers belong to inactive results. Active and inactive are the calls of the source.

Among the test systems are NCI-H23 lung; NCI-H322M lung; HOP-62 NSCLC; NCI-H460 lung; HOP-92 NSCLC; NCI-H522 lung; A549/ATCC NSCLC; 786-0 renal; COLO 205 colon; DU-145 prostate; MALME-3M melanoma; MDA-MB-231 breast; SF-268 CNS; SF-295 CNS; SF-539 CNS; UACC-257 melanoma; M14 melanoma; HCT-15 colon; K-562 leukemia; RXF 393 renal.
Common to all, as to assay: NCI-60 one-dose screen, 48 h (100 = growth as untreated, 0 = no growth, -100 = all killed)
Common to all, as to conditions: 10 µM unless noted

As to `N[C@@H](CC/[N+]([O-])=N/O)C(=O)O`, the growth in the assay on NCI-H23 lung was 97.2%; with NCI-H322M lung, 103%; in the assay with HOP-62 NSCLC it was 101%; in the assay with NCI-H460 lung, 97.9%; with HOP-92 NSCLC it was 107%; with NCI-H522 lung, 95.7%. Moreover, the growth with A549/ATCC NSCLC is 102%; in the assay on 786-0 renal, 104%; in the assay with COLO 205 colon, 104%; with DU-145 prostate, 97.8%; in the assay on MALME-3M melanoma, 101%; with MDA-MB-231 breast, 102%. The growth is 95.9% with SF-268 CNS; 110% in the assay with SF-295 CNS; 95% in the assay on SF-539 CNS; 112% in the assay with UACC-257 melanoma; 102% in the assay with M14 melanoma; 104% with HCT-15 colon.
In the case of `O=C(c1ccccc1)N(C(=S)NCCc1ccc(Cl)cc1)c1ccc(Cl)cc1`, the growth was 74.7% in the assay on NCI-H23 lung; 75.9% in the assay with NCI-H322M lung; 91.3% in the assay with HOP-62 NSCLC; 80.1% with NCI-H460 lung; 76.3% in the assay on HOP-92 NSCLC; 92.1% in the assay on NCI-H522 lung. Further, the growth was 82.4% with A549/ATCC NSCLC; 57.2% in the assay on 786-0 renal; 61.6% in the assay on COLO 205 colon; 29.3% in the assay with DU-145 prostate; 4.72% (active) with K-562 leukemia; 91.7% with MDA-MB-231 breast. Further, the growth with SF-268 CNS is 33.2%; in the assay on SF-295 CNS, 68.3%; in the assay on SF-539 CNS it was 36.9%; with UACC-257 melanoma it was 71.2%; in the assay on M14 melanoma, 71.2%; with HCT-15 colon, 47.6%.
In the case of `CCCCCCCCCCOC(=O)c1ccccc1C(=O)OCCCC`, the growth with NCI-H23 lung is 107%; with NCI-H322M lung, 108%; in the assay with HOP-62 NSCLC, 107%; with NCI-H460 lung, 120%; with HOP-92 NSCLC, 91.3%; with NCI-H522 lung, 91.2%. Besides, the growth in the assay with A549/ATCC NSCLC was 111%; with 786-0 renal, 106%; in the assay with COLO 205 colon, 117%; in the assay on DU-145 prostate, 114%; in the assay with K-562 leukemia it was 99.9%; in the assay on MALME-3M melanoma, 157%. Besides, the growth was 109% in the assay with SF-268 CNS; 103% with SF-539 CNS; 111% with UACC-257 melanoma; 100% in the assay with M14 melanoma; 111% with HCT-15 colon.
In the case of `COc1cc(C2C(C#N)=C(N)OC3=C2C(=O)c2ccccc2C3=O)cc(OC)c1OC` (centres undefined), the growth was 31.4% in the assay with NCI-H23 lung; 48.1% in the assay with NCI-H322M lung; 7.45% (active) in the assay with HOP-62 NSCLC; 9.57% (active) in the assay with NCI-H460 lung; 80.6% with HOP-92 NSCLC; -18.6% (active) in the assay on NCI-H522 lung. Besides, the growth was 41% in the assay with A549/ATCC NSCLC; 35.6% in the assay on 786-0 renal; 89% in the assay on COLO 205 colon; 25.1% in the assay with DU-145 prostate; 47.8% in the assay on MALME-3M melanoma; 36.4% with MDA-MB-231 breast. The growth in the assay with SF-268 CNS was 39.5%; in the assay with SF-295 CNS, 23.2%; with SF-539 CNS, -19.6% (active); in the assay on UACC-257 melanoma it was 50.5%; in the assay on M14 melanoma it was 12.3%; with HCT-15 colon, 20.1%.
`Cc1ccc2[nH]c(=O)cc(-n3nncc3Cn3c4ccccc4c4ccccc43)c2c1`: the growth with NCI-H23 lung was 94.1%; in the assay on NCI-H322M lung, 97.6%; in the assay on HOP-62 NSCLC, 93.4%; in the assay with NCI-H460 lung, 102%; in the assay with HOP-92 NSCLC, 89.8%; in the assay on NCI-H522 lung it was 93.9%. Moreover, the growth with A549/ATCC NSCLC was 98.9%; in the assay with 786-0 renal it was 101%; with COLO 205 colon, 116%; with DU-145 prostate it was 102%; in the assay on MALME-3M melanoma it was 93.5%; in the assay with MDA-MB-231 breast it was 97.6%. Also, the growth with SF-268 CNS was 86.4%; in the assay with SF-295 CNS, 98.9%; in the assay with SF-539 CNS, 94%; in the assay on UACC-257 melanoma it was 97.5%; with M14 melanoma, 105%; in the assay with HCT-15 colon it was 99%.
Regarding `COc1ccc(-c2nocc2-c2cccs2)cc1`, the growth with NCI-H23 lung is 105%; with NCI-H322M lung it was 102%; with HOP-62 NSCLC it was 101%; in the assay on NCI-H460 lung it was 102%; in the assay with HOP-92 NSCLC, 86.6%; in the assay on NCI-H522 lung it was 98.5%. Besides, the growth in the assay on A549/ATCC NSCLC was 99.3%; in the assay on 786-0 renal, 103%; in the assay with COLO 205 colon it was 115%; with DU-145 prostate, 107%; with MALME-3M melanoma it was 106%; in the assay on MDA-MB-231 breast, 92.8%. Also, the growth in the assay on SF-268 CNS is 101%; with SF-295 CNS, 95.1%; with SF-539 CNS, 101%; in the assay with UACC-257 melanoma, 118%; in the assay on M14 melanoma, 111%; in the assay on HCT-15 colon, 99.1%.
As for `O=C(c1ccccc1)N(CCc1ccc(Cl)cc1)C(=S)N(C(=O)c1ccccc1)c1ccccc1`, the growth in the assay on NCI-H23 lung was 92.7%; in the assay with NCI-H322M lung it was 111%; in the assay with HOP-62 NSCLC, 118%; in the assay on NCI-H460 lung it was 106%; with HOP-92 NSCLC it was 71%; in the assay on NCI-H522 lung it was 105%. Also, the growth in the assay on A549/ATCC NSCLC was 97.3%; in the assay on 786-0 renal it was 97.6%; in the assay with COLO 205 colon it was 150%; in the assay on DU-145 prostate, 83.9%; with K-562 leukemia, 58.3%; in the assay on MDA-MB-231 breast it was 107%. The growth in the assay on SF-268 CNS is 101%; in the assay on SF-295 CNS, 109%; with SF-539 CNS, 106%; with UACC-257 melanoma, 102%; in the assay with M14 melanoma, 113%; in the assay with HCT-15 colon it was 93.8%.
On to `COC(=O)c1c2c(c(C)[n+]([O-])c1C)C(=O)C=C(NCc1ccccc1)C2=O`, for which the growth in the assay with NCI-H23 lung is -50% (active); with NCI-H322M lung it was -5.71% (active); in the assay with HOP-62 NSCLC, 2.96% (active); in the assay on NCI-H460 lung, -13.1% (active); with HOP-92 NSCLC it was -27.2% (active); with NCI-H522 lung it was -26.1% (active). For the same compound, the growth was -4.94% (active) in the assay with A549/ATCC NSCLC; 4.63% (active) in the assay with 786-0 renal; -92.7% (active) with DU-145 prostate; 1.96% (active) with K-562 leukemia; -96.9% (active) in the assay with MALME-3M melanoma; -26% (active) in the assay with MDA-MB-231 breast. Besides, the growth was -25.3% (active) with RXF 393 renal; -4.22% (active) with SF-268 CNS; -84% (active) with SF-295 CNS; -90.2% (active) in the assay on SF-539 CNS; -89.6% (active) in the assay with UACC-257 melanoma; -80.1% (active) in the assay with M14 melanoma. Moreover, in the assay with HCT-15 colon, the growth is -68.5% (active).
